Test in all cases: log2 ratio of Biotin-Ahx-Ub-VS probe labelling (fragment/DMSO); higher = less target engagement (more negative = stronger competition), active = hit call of the paper (q ≤ 0.05, log2 ratio ≤ -1)
Holding throughout (conditions): compound concentration: 200 uM; treatment time: 3 h

In one assay the target is T1, ALG13 (UniProt Q9NP73).
T1 sequence (whole entry): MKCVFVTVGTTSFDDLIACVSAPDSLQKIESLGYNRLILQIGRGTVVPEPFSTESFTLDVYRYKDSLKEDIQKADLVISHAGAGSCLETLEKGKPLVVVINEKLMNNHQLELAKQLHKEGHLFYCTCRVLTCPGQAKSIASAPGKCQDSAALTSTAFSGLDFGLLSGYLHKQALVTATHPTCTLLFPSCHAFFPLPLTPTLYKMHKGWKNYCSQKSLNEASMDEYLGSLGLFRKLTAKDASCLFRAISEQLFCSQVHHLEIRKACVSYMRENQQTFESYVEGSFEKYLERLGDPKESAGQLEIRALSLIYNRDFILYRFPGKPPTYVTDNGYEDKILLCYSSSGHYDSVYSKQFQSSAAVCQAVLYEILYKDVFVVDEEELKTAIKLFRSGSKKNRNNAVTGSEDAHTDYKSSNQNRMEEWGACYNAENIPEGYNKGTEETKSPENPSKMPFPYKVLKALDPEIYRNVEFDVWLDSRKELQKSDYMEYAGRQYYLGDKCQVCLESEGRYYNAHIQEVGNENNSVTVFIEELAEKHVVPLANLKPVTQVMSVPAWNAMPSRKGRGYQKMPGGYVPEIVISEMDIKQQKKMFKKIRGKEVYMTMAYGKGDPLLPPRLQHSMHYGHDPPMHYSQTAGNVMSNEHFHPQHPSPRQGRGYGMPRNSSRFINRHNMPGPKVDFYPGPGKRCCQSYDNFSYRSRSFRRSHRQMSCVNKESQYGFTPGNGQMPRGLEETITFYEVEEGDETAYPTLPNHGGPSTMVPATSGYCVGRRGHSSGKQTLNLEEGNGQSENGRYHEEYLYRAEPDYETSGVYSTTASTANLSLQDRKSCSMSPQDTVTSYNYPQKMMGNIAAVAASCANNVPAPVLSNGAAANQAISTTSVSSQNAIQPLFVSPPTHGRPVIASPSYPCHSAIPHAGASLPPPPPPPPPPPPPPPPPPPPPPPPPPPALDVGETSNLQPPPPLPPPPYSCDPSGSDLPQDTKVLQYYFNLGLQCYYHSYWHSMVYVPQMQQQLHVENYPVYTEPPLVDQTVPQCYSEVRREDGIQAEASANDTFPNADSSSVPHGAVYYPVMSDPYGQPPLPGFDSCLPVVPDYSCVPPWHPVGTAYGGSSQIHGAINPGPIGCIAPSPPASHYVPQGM
In short, it runs like this:
(§1)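 Average log2 ratios of fragment over vehicle were obtained by unpaired t-test from global-median-normalised Spectronaut label-free quantities. Proteins with ≥2 unique peptides were included. HEK293T lysate (495 µg per sample) was treated in triplicate with fragment at 200 µM or vehicle for 3 h, then with Biotin-Ahx-Ub-VS at 0.5 µM final for 1 h, and labelled DUBs were NeutrAvidin-enriched and run by diaPASEF LC-MS/MS.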

The next assay has as its target ATXN3 (UniProt P54252). A digest of the protocol:
as §1

The target in another assay is T2, BAP1 (UniProt Q92560).
T2 sequence (whole entry): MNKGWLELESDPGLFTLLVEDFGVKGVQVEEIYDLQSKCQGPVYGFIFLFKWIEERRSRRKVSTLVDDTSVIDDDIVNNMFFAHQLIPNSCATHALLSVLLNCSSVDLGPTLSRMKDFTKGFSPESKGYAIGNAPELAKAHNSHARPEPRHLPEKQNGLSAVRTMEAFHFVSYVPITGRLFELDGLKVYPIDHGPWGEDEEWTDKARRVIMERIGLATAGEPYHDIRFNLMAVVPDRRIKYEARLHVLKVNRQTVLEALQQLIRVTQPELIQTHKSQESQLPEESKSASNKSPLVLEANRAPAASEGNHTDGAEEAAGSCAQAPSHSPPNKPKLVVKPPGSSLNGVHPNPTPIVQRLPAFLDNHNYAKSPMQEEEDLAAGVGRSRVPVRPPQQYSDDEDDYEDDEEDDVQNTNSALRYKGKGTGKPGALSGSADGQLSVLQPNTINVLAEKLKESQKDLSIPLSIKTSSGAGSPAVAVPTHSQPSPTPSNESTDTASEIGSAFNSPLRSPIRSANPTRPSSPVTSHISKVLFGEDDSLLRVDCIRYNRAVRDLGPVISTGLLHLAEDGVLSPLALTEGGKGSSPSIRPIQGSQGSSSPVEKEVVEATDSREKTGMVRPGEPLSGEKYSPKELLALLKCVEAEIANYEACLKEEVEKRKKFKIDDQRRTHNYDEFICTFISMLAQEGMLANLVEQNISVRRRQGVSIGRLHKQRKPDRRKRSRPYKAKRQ
A digest of the protocol: as §1

The next assay addresses EIF3F (UniProt O00303). A digest of the protocol: as §1
The target of the next assay is EIF3H (UniProt O15372). In short, it runs like this: as §1
EIF3H, sequence (O15372 whole entry): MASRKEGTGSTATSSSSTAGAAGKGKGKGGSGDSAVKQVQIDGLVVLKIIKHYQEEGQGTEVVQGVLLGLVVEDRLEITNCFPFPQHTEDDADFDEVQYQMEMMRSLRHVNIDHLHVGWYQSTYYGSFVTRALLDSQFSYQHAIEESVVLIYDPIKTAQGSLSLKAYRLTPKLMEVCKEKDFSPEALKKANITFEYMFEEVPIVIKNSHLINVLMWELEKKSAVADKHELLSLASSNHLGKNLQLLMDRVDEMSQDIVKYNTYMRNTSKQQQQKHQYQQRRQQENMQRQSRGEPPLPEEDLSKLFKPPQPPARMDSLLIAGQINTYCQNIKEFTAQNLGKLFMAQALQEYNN
The next assay concerns the target T3, FAM105A (UniProt Q9NUU6).
T3 sequence (whole entry): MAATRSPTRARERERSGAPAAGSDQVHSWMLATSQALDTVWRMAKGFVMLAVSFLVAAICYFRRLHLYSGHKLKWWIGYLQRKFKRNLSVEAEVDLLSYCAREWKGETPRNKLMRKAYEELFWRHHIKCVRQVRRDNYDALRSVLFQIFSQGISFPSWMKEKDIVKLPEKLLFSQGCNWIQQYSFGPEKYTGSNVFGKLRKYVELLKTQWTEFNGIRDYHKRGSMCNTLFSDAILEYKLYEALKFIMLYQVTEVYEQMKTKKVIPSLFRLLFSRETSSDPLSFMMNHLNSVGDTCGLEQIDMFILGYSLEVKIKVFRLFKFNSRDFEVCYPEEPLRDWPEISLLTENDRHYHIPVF
A digest of the protocol: as §1

A further assay deals with OTUB1 (UniProt Q96FW1). In short, it runs like this: as §1
OTUB1, sequence (Q96FW1 whole entry): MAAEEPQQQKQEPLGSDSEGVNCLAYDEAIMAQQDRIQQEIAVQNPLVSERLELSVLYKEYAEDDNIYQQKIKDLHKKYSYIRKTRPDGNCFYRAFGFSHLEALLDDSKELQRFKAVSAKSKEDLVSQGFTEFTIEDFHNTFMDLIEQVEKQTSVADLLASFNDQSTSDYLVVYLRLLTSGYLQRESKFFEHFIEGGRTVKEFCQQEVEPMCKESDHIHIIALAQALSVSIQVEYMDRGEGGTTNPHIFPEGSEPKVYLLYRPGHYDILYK
A further assay deals with T4, OTUD4 (UniProt Q01804).
T4 sequence (whole entry): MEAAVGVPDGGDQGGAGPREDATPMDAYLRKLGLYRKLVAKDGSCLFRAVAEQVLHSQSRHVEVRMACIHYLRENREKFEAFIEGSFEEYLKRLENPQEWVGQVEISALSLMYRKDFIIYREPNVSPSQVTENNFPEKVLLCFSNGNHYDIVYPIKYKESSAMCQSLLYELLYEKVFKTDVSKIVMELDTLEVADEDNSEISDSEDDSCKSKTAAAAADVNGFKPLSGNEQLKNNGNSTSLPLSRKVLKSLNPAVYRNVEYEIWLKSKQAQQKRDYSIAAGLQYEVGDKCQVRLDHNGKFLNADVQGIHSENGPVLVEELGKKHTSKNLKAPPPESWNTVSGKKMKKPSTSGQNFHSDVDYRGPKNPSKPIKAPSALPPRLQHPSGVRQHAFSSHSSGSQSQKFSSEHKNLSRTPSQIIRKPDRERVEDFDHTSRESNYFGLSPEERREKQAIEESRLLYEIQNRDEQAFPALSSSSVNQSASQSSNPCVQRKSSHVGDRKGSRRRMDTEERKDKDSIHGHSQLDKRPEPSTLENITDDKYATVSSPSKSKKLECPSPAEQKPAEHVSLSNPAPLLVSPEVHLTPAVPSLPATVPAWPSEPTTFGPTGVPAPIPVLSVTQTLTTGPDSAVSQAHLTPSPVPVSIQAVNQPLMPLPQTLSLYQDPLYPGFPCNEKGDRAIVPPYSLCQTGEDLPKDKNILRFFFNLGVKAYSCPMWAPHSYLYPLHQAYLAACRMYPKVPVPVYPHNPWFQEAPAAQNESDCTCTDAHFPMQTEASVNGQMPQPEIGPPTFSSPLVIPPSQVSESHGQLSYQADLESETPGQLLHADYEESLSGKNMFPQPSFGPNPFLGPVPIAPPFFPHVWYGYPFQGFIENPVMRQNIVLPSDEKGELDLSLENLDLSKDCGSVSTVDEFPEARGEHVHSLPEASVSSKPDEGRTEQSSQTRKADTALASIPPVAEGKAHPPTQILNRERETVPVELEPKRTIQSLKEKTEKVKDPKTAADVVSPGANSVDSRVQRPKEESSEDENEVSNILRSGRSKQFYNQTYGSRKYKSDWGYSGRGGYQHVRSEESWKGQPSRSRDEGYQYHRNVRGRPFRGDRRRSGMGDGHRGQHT
A digest of the protocol: as §1

The next assay has as its target T5, OTUD5 (UniProt Q96G74).
T5 sequence (whole entry): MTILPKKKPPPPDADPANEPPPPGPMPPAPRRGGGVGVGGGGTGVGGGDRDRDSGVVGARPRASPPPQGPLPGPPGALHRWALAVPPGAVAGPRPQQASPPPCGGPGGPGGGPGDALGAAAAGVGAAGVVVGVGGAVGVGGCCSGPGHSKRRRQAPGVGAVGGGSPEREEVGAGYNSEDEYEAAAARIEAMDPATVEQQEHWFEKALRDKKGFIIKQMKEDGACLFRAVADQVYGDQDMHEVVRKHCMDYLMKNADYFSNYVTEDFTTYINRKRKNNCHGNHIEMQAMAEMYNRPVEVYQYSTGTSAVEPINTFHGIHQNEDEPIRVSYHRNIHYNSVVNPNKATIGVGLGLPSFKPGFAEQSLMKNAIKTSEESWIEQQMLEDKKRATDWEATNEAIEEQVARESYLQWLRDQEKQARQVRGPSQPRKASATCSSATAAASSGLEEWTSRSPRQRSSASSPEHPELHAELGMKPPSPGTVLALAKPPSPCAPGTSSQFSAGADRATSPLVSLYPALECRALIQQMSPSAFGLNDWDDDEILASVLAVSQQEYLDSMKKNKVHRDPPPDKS
A digest of the protocol:
as §1

A number with no mark means an inactive call.

The record followed here is the supplement of paper PMC11732987, “Enantioselective OTUD7B fragment discovery through chemoproteomics screening and high-throughput optimisation” (Communications Chemistry, 2025).

ATXN3, sequence (P54252 whole entry): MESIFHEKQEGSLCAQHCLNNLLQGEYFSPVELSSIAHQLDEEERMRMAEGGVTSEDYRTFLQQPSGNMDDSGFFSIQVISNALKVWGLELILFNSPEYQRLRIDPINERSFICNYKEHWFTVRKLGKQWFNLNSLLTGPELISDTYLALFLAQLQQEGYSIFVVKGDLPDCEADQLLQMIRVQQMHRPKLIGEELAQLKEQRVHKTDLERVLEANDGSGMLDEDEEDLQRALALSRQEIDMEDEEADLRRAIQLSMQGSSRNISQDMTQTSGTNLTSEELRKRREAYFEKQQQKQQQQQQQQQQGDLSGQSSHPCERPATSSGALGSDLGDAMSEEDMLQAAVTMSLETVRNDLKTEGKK
EIF3F, sequence (O00303 whole entry): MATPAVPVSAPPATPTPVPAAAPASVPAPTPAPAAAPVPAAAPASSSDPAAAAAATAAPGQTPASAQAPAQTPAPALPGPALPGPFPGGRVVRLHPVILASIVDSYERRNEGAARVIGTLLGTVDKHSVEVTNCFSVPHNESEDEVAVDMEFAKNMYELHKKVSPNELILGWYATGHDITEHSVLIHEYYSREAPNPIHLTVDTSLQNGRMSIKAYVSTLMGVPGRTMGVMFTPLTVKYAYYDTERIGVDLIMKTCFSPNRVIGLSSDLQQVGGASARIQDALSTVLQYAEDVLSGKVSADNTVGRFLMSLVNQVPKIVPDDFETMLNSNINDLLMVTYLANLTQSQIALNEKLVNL

In the case of `CCN1C(=O)C2CN(C(=O)CCl)CCN2C1=O` (configuration not stated), the “log2 ratio of Biotin-Ahx-Ub-VS probe labelling” value (from here on “log2 ratio”) in the assay with ALG13 was 0.104; with ATXN3 it was -0.84; with BAP1, -0.369; with EIF3F it was -0.18; in the assay with EIF3H, 0.0778; with FAM105A, -0.218. Also, the “log2 ratio” value with OTUB1 was -0.315; with OTUD4, -0.523; with OTUD5, -0.206.
For `O=C(CCl)Nc1cc(Cl)ccc1-n1cncn1`, the “log2 ratio” value with ALG13 was 0.0898; with ATXN3, -0.881; in the assay with BAP1, -3 (active); in the assay with EIF3F it was -0.457; in the assay with EIF3H it was 0.376; in the assay with FAM105A, 0.14. For the same compound, the “log2 ratio” value with OTUB1 was -0.487; with OTUD4, -0.779; with OTUD5 it was -1.05 (active).
`O=C(CCl)NCc1cccc(F)c1`: the “log2 ratio” value is -0.54 in the assay with ALG13; -0.297 with ATXN3; -2.76 (active) with BAP1; -0.186 with EIF3F; 0.138 with EIF3H; 0.303 with FAM105A. Besides, the “log2 ratio” value with OTUB1 was -0.181; in the assay with OTUD4, -0.316; with OTUD5, -0.429.
Turning to `CCN(Cc1ccc(C#N)cc1F)C(=O)CCl`, the “log2 ratio” value is 0.0792 with ALG13; -1.1 (active) in the assay with ATXN3; -0.691 with BAP1; -0.201 with EIF3F; 0.0146 with EIF3H; 0.124 with FAM105A. In addition, the “log2 ratio” value with OTUB1 is -0.377; with OTUD4, -0.686; in the assay with OTUD5, -0.653.
Take `Cc1noc(N2CCN(C(=O)CCl)CC2)n1.Cl`: the “log2 ratio” value with ALG13 was -0.0651; in the assay with ATXN3, -0.811; in the assay with BAP1, -0.867; with EIF3F, 0.106; with EIF3H it was -0.241; with FAM105A, 0.317. The figures for the “log2 ratio” value with OTUB1, with OTUD4 and with OTUD5 were 0.11, -0.163 and -0.0833, respectively.
Regarding `O=C(CCl)N1CCC(C(O)c2ccc(F)cc2)CC1` (configuration not stated), the “log2 ratio” value with ALG13 is 0.00454; with ATXN3, -0.475; with BAP1, -0.334; with EIF3F it was -0.0081; in the assay with EIF3H it was 0.17; with FAM105A, -0.0782. For the same compound, the “log2 ratio” value in the assay with OTUB1 is -0.215; with OTUD4, -0.0305; with OTUD5, -0.189.
Take `Cl.O=C(CCl)NCCc1ncc(F)cc1F`: the “log2 ratio” value with ALG13 is 0.103; with ATXN3, -0.404; with BAP1 it was -1.21 (active); with EIF3F it was -0.289; with EIF3H it was 0.21; with FAM105A, 0.131. In addition, the “log2 ratio” value in the assay with OTUB1 was -0.111; in the assay with OTUD4 it was -0.506; with OTUD5, -0.474.
Take `CN(CCC(O)c1ccc(Br)cc1)C(=O)CCl` (configuration not stated): the “log2 ratio” value with ALG13 is -0.222; with ATXN3, -0.473; with BAP1, -2.04 (active); with EIF3F it was -0.372; with EIF3H, 0.178; with FAM105A, 0.138. Further, the “log2 ratio” value is -0.231 with OTUB1, -0.192 in the assay with OTUD4 and -0.354 in the assay with OTUD5.
